# Data from article PMC5540273 (PLoS ONE, 2017).
# Experiments:
# Settings in all cases: concentration: 1 μM, replicates: in singlicate; n = 1
# PDPK1 = system: PDPK1
# PFTAIRE2 = system: PFTAIRE2
# PFTK1 = system: T1, PFTK1
# T1 construct: gene CDK14
# PHKG1 = system: PHKG1
# PHKG2 = system: PHKG2
# PIK3C2B = system: PIK3C2B
# PIK3C2G = system: PIK3C2G
# PIK3CA = system: PIK3CA
# PIK3CB = system: PIK3CB
# PIK3CD = system: PIK3CD
# 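Also: KINOMEscan kinase panel screen.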
SMILES,%Inh (PDPK1),%Inh (PFTAIRE2),%Inh (PFTK1),%Inh (PHKG1),%Inh (PHKG2),%Inh (PIK3C2B),%Inh (PIK3C2G),%Inh (PIK3CA),%Inh (PIK3CB),%Inh (PIK3CD)
Cc1nnc(-c2ccc3ncn(-c4ccc(S(C)=O)cc4)c3c2)o1 (centres unmarked),0%,12%,14%,0%,0%,0%,0%,0%,2%,38%
O=C(Nc1n[nH]c2nc(-c3ccccc3)c(Br)cc12)C1CC1 [SB-708998],20%,1%,7%,0%,0%,0%,9%,0%,0%,3%
COc1cccc(C2=C(N(C)c3ccccc3)C(=O)NC2=O)c1 [SB-334865],0%,0%,20%,0%,0%,0%,0%,0%,0%,0%
COc1ccc(-c2cc3c(C)nc(N)nc3n([C@H]3CC[C@H](O)CC3)c2=O)cn1,0%,0%,0%,9%,1%,99.6%,98.8%,99.7%,100%,94.1%
COc1ccc(Nc2nccc(N3CCC(NS(=O)(=O)c4ccc(NC(C)=O)cc4)C3)n2)cc1 (centres unmarked) [GSK1379729],9%,17%,20%,18%,0%,7%,6%,4%,0%,27%
COC(=O)c1c(-c2ccccc2)c2cc(Br)ccc2c(=O)n1Cc1ccc(NC(=O)CCC(=O)O)cc1,0%,17%,0%,0%,0%,0%,1%,0%,24%,0%
Nc1nc(-c2ccccc2F)c(-c2ccnc3ccccc23)s1 [GW560459],0%,12%,5%,7%,0%,0%,0%,0%,0%,12%
Cl.NS(=O)(=O)c1cccc(Nc2cc(-c3ccc(F)cc3)n[nH]2)c1 [GW824645],0%,24%,9%,0%,0%,0%,0%,11%,0%,0%
Cc1ccccc1COc1cc(-n2cnc3cc(Cl)ccc32)sc1C(N)=O [GW813349],0%,0%,0%,0%,0%,24%,17%,21%,0%,0%
CCS(=O)c1ccc(-c2coc3ccc(-c4nnc(C)o4)cc23)cc1 (centres unmarked),0%,0%,9%,0%,0%,0%,15%,0%,32%,12%
CCC(=O)c1c(-c2ccccc2)c2cc(Cl)ccc2c(=O)n1Cc1cc(S(C)(=O)=O)n(CC(F)F)n1,0%,0%,0%,0%,7%,0%,0%,0%,16%,0%
OCCCNc1nccc(-c2c(-c3cccc(C(F)(F)F)c3)nn3cc(C(F)(F)F)ccc23)n1 [GW630813],0%,1%,18%,0%,5%,0%,0%,0%,0%,0%
Cc1cc(Nc2nc(-c3cccc(C)n3)nc3ccccc23)ccn1 [GW872411],0%,0%,10%,0%,0%,0%,0%,0%,0%,0%
Nc1ncnc2c1ncn2-c1cccc(F)c1 [SKF-97560],7%,0%,20%,5%,0%,0%,35%,0%,0%,0%
COc1cc(Nc2nccc(N3CCC(NC(=O)C(C)c4ccc(Cl)cc4)C3)n2)cc(OC)c1OC (centres unmarked) [GSK1379757],0%,11%,6%,0%,0%,10%,0%,6%,0%,0%
COc1ccc(-n2cnc3c(N)ncnc32)cc1 [SKF-97236],12%,20%,17%,0%,0%,0%,27%,2%,9%,0%
Cc1ccc(-c2ccc3c(ccc4sc5c(c43)NC[C@@H](C)N=C5N(C)C)n2)cn1,0%,0%,0%,0%,0%,0%,0%,0%,55%,15%
